Compounds with a hit are over-represented: about 2.4% of the library has one in this group of screens.
D2 ag-1 – agonists of human D2 dopamine receptor (beta-arrestin). P14416. DiscoveRx PathHunter D2 beta-arrestin, luminescence, 90 min; 100% = 57 uM dopamine signal. activation, % (no concentration beside the values). actives 0.084% (n = 360,000). AID 624465; in the data active = activation above about 40%; inconclusive = between about 15% and that limit
Target sequence (P14416 whole entry, looked up): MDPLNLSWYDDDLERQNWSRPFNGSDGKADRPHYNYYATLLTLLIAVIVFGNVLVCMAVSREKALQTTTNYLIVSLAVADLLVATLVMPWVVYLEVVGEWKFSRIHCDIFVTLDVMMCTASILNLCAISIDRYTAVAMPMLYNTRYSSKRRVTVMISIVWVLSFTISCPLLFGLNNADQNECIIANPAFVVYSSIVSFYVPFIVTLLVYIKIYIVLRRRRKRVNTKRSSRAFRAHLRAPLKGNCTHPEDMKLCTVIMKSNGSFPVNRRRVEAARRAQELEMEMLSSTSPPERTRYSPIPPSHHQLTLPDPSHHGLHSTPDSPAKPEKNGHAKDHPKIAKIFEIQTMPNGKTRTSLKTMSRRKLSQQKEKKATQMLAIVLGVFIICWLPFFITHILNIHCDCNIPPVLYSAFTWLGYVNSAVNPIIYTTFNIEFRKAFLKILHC
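DiscoveRx PathHunter D2 beta-arrestin cells (2,100/well) attached overnight, then compound-stimulated 90 min at 37 C in HBSS/10 mM HEPES/0.1% Tween-20 buffer; beta-galactosidase complementation read by luminescence after 1 h at ambient temperature. Dopamine 57 uM final (EC100) as control.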
D2 antagonist – antagonizes the human D2 dopamine receptor; inhibition, % at 10 µM; P14416; AID 485344; HEK293 TREx D2 cells, calcium flux, dopamine EC80; actives 2% (n = 340,000); in the data active = inhibition above about 30%; inactive = below that, where a call was filed
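Read-out: kinetic calcium fluorescence (1 cycle/s) in inducible HEK293 T-REx D2 cells after an EC80 dopamine addition that followed 180 s compound preincubation. Loss of the dopamine response indicates antagonism.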
D2 ag-2 – activates the human D2 dopamine receptor; activation, % at 2 µM; HEK293 T-REx D2 cells, calcium flux agonist mode; actives 0.53% (n = 340,000);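 active = activation over 3 SD above normal in the single-dose calcium agonist read, cut at about 30% in these data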
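Agonism is scored from calcium flux in a force-coupled, inducible HEK293 cell line expressing D2, read kinetically for 180 s after compound addition against dopamine controls.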
D2 PAM-1 – D2 dopamine receptor (human) potentiation. P14416. HEK293 T-REx D2, calcium flux, EC20 dopamine potentiation. potentiation, % at 10 µM. actives 0.34% (n = 340,000);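 active = potentiation over 3 SD above the plate norm, cut at about 30% in these data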
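Potentiation of an EC20 dopamine calcium response measured kinetically over 180 s, after a preceding 180 s compound-only read flagging agonists. Cells: inducible Hek293 Trex D2 line, 4000/well, cultured overnight at 30 C before dye loading.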
D2 PAM-2 – potentiates the human D2 dopamine receptor allosterically | P14416 | DiscoveRx D2 beta-arrestin cells, luminescence, 90 min; 100% = 57 uM dopamine signal | potentiation, % (concentration not given with the values) | actives 0.23% (n = 360,000) | AID 624464; in the data active = potentiation above about 50%; inconclusive = mostly about 30% to 49%
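D2 cells co-treated with compound plus 50 nM dopamine (EC20) for 90 min at 37 deg C to detect potentiation. Beta-arrestin recruitment was read as enzyme-fragment luminescence after 1 h at ambient temperature. Full response was set by 57 uM dopamine.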
Hits are given with their value; n = inactive; u = inconclusive; x = no result shown.

SMILES	D2 ag-1	D2 antagonist	D2 ag-2	D2 PAM-1	D2 PAM-2
COc1cc2c(C(=O)N3CCN(c4ccc(C)cc4)C(C)C3)cn(CC(C)C)c(=O)c2cc1OC (centres undefined)	x	x	n	n	x
O=C(COC(=O)/C=C/c1cccs1)Nc1ccc(F)cc1	n	n	n	n	n
CCN(Cc1ccc2c(c1)OCCO2)C(=O)CN1C(=O)NC2(CCCCC2)C1=O	n	41	n	n	n
Brc1ccc(-c2ccc(/C=N/Nc3nc(N4CCOCC4)nc(N4CCOCC4)n3)o2)cc1	n	n	n	n	n
CN(C)c1ccc(O)c2c1CC1CC3C(N(C)C)C(=O)C(C(N)=O)=C(O)[C@@]3(O)C(=O)C1=C2O (some centres undefined)	n	x	x	x	n
COc1ccccc1Nc1nn2c(=O)c3ccc(C(=O)NCc4cccnc4)cc3nc2s1	x	n	n	30	x
Cc1ccccc1NC(=O)c1c(O)c2cccc3c2n(c1=O)CCC3	x	46.5	n	n	x
CCNc1nc(NC(C)(C)C)nc(N(C#N)CC)n1	n	n	n	30.7	n
O=C(CNC(=O)c1ccco1)NCC(=O)OCC(=O)c1ccc(Cl)c([N+](=O)[O-])c1	n	n	n	38.0	n
COc1ccc(C(=O)O/N=C(\N)Cc2ccc(Cl)cc2)cc1OC	n	n	n	n	164
O=C(CN1CCN(c2ccccn2)CC1)NCCc1ccccc1	n	n	n	n	n
CCOc1ccc(NC(=O)CN(C)C(=O)CN2C(=O)NC3(CCCC3)C2=O)cc1OCC	n	n	n	n	n
Cc1c(C(=O)N/N=C/c2ccoc2)cccc1[N+](=O)[O-]	n	67.4	n	n	n
COc1ccc(CNCC(O)COc2cccc3c2OC(C)(C)C3)cc1 (centres undefined)	n	44.3	n	n	n
COc1cccc(OCCSc2nc3ccccc3n2CC(=O)N2CCCCC2)c1	x	x	n	x	x
CC(=O)Nc1sc(N/N=C\c2ccc(O)cc2)nc1-c1cccs1	n	n	n	n	n
COc1ccccc1CNC(=O)c1cccc2c1C(=O)N(Cc1cccnc1)C2	n	n	n	30.6	n
COc1ccc(CCNC(=O)c2ccc(Cn3c(=O)c4ccccc4n(Cc4cccc(C)c4)c3=O)cc2)cc1OC	x	x	n	n	x
C=C(C)CSc1nc2c(c(=O)[nH]c(=O)n2C)n1CCC(C)C	n	n	n	34.1	n
Cc1cnn(-c2cc(N/N=C/c3ccccc3F)ncn2)c1	n	x	x	x	n
Cc1c(Cl)cccc1NC(=S)NCCc1ccc(F)cc1	n	n	n	n	n
N/C(Cc1ccc(Cl)cc1)=N\OC(=O)Cc1ccc([N+](=O)[O-])cc1	u	n	n	n	86
COc1ccc(N2CCN(C(=O)CCNS(=O)(=O)c3ccc(C)cc3)CC2)cc1	n	n	n	n	n
C=CCN1C(c2ccc(OCC)cc2)=CS/C1=C(\C#N)c1nnc2n1CCCCC2	n	n	n	45.3	n
O=C(NCCCCCNC(=O)c1ccco1)c1ccco1	n	n	n	n	n
SMILES	D2 ag-1	D2 antagonist	D2 ag-2	D2 PAM-1	D2 PAM-2
CCc1sc(C(=O)Nc2ccccc2N2CCOCC2)cc1C	n	n	n	n	n
O=C1Cc2ccccc2C(c2ccc(Cl)cc2)N1 (centres undefined)	n	n	n	n	n
O=C(CNC(=O)c1ccco1)OCc1c(F)cccc1Cl	n	n	n	41.4	n
CCN(CC)S(=O)(=O)c1ccc(O)c(NC(=O)CN2CCc3ccccc3C2)c1	n	n	n	n	n
Cc1ccc(S(=O)(=O)c2nc(-c3ccccc3Cl)oc2N2CCCCCC2)cc1	x	x	n	n	x
CN1CCCCC1CCN1c2ccccc2Sc2ccc(S(C)=O)cc21 (centres undefined)	n	95.7	n	n	n
Cc1ccc(C(c2cc(Cl)c3cccnc3c2O)N2CCN(C)CC2)cc1 (centres undefined)	n	39	n	n	n
COc1ccccc1N1CCN(Cc2nc(N)nc(Nc3ccc(C)c(Cl)c3)n2)CC1	n	55	n	x	n
CCOC(=O)C1CCCN(C(=O)c2cc3c(=O)n4ccccc4nc3s2)C1 (centres undefined)	n	n	n	44	n
COc1cc2c(cc1OC)CN(C(=O)CCCN1C(=O)c3ccccc3C1=O)CC2	n	n	n	n	n
COc1cccc(-n2cc(CN(C)C(=O)C3CCC(=O)N(C4CC4)C3)cn2)c1 (centres undefined)	n	x	x	x	n
COC(=O)c1ccc(N2CCN(CCNC(=O)Nc3ccc(OC)cc3)CC2)cc1	n	n	n	n	n
Cc1cc(S(=O)(=O)N2CCN(c3ccccn3)CC2)ccc1F	n	33	n	n	n
O=c1oc2c(O)cccc2cc1-c1nc2ccccc2[nH]1	n	n	149	n	n
O=C(c1ccc(S(=O)(=O)c2ccccc2Cl)c([N+](=O)[O-])c1)N1CCN(Cc2ccccc2)CC1	u	n	n	n	78
COc1cc2c(cc1OC)CN(C(=O)CSc1ccc(F)cc1)CC2	n	61	n	n	n
CCOCCCNc1nc2c(C)cccn2c(=O)c1/C=C1\SC(=S)N(CC(C)C)C1=O	n	n	n	n	n
O=S(=O)(c1ccc(Cl)cc1)n1cccn1	n	40	n	n	n
C=CC[C@@H]1Cc2c(Br)ccc(Br)c2[C@@H](CC=C)N1	u	n	n	n	n
CCOC(=O)C1CCN(C(=O)c2cc(S(=O)(=O)N3CCCCCC3)ccc2OC)CC1	n	38	n	n	n
O=C(O)c1cnn2cc(-c3[nH]ncc3[N+](=O)[O-])cnc12	n	n	n	n	n
CCC(Oc1ccccc1)C(=O)Nc1ccccc1C(=O)N1CCCCC1 (centres undefined)	n	n	n	n	69
O=C(c1ccc(Cl)cc1)N1CCCC(C(=O)N2CCc3ccccc3C2)C1 (centres undefined)	n	n	n	n	n
O=C(CNC(=O)c1ccco1)OCC(=O)c1ccc([N+](=O)[O-])cc1	n	n	n	n	n
CC(=O)c1ccc(NC2c3ncccc3C(=O)N2Cc2ccc(F)cc2)cc1 (centres undefined)	n	n	n	n	n
SMILES	D2 ag-1	D2 antagonist	D2 ag-2	D2 PAM-1	D2 PAM-2
NC(=O)c1ccccc1N/C=C/C(=O)c1cccs1	n	n	n	31	n
O=C(CCn1c(=O)sc2ccccc21)NCc1ccccc1	n	n	n	n	n
CCCCC(=O)Nc1ccc2c(c1)nc1n2CCSC1	n	n	n	n	n
CC1(C)CC(=O)C(N=Nc2ccc(F)cc2)=C(O)C1	n	n	n	n	n
O=C(Nc1cccc(S(=O)(=O)NC2=NCCCCC2)c1)c1cc(-c2ccncc2)nc2ccccc12	n	n	n	n	98.3
Cc1ccc(OCC(=O)N(Cc2ccco2)Cc2ccc(C)o2)cc1	x	x	n	n	x
CC(C)C(=O)Nc1cccc(NC(=S)NC(=O)c2ccccc2Cl)c1	n	n	n	n	n
